The other results are listed elsewhere or left out. The source made the active and inactive calls. Rule as the data show it: active = activation above about 12%; inactive = the rest. Non-standard residues stand in square brackets, D forms with d. Residues, ends and D or L forms follow the SMILES beside them. ξ: configuration not given here. ξM = CSCCC(N)C(=O)O
biological target: Sphingosine 1-phosphate receptor 4 (Homo sapiens) (UniProt O95977); assay: S1P4 receptor agonists, retest, confirmation, cell-based, high throughput (AID 1523); conditions: S1P4 agonist cell-based reporter assay; at 4.98 µM; stronger effect = higher value;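 also: 0% = vehicle and 100% = full reference agonist response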
Sequence (O95977 whole entry, looked up): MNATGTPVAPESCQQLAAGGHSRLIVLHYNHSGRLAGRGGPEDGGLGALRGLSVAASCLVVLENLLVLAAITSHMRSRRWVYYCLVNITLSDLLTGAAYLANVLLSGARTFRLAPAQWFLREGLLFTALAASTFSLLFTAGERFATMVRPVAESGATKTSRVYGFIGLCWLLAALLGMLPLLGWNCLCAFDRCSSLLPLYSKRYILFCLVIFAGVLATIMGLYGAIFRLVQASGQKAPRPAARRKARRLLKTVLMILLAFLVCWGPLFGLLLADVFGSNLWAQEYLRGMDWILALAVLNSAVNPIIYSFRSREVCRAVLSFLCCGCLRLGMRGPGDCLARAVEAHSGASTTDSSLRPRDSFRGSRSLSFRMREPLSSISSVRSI

| SMILES | activation |
| --- | --- |
| CC1CCCC(NC(=O)COC(=O)[C@@H]2CC(O)CN2S(=O)(=O)c2ccc3c(c2)OCCO3)C1C (some centres not stated) | -1.06% (inactive) |
| COC(=O)[C@@H]1CC[C@H](C)[C@@H](c2ccc(C)cc2)N1C(=O)c1ccc(/C=N/O[C@H](C)c2cn([C@@H]3COC[C@H]3O)nn2)cc1 | -1.25% (inactive) |
| Cc1cc(C)nc(N(C#N)CC(=O)Nc2ccccc2)n1 | -0.69% (inactive) |
| CCn1c(CNC(=O)c2ccc(OC)c(OC)c2)nnc1SCC(=O)Nc1ccccc1 | -2.38% (inactive) |
| Cc1cc(C)c(C#N)c(SCC(=O)NN2CC(=O)N(c3ccccc3F)CC2=O)n1 | -0.87% (inactive) |
| Cc1ccc(NC(=O)Nc2ccccc2)c(Br)c1 | -1.05% (inactive) |
| COc1ccc(-n2c(C)cc(C(=O)CN3C(=O)NC4(CCc5ccccc54)C3=O)c2C)cc1 (configuration not stated) | -1.26% (inactive) |
| O=C(CSc1ccc(-c2ccc(F)cc2)nn1)Nc1ccc2c(c1)OCCO2 | -1.49% (inactive) |
| CC(=O)Nc1ccc(SCC(=O)Nc2ccccc2Oc2ccccc2)cc1 | -3.24% (inactive) |
| COc1ccccc1CNC(=O)CNC(=O)c1cn(-c2ccccc2OC)c(=O)c2ccccc12 | -1.82% (inactive) |
| COc1ccc(C2CC(c3cccs3)=NN2c2ccc(F)cc2)cc1OC (configuration not stated) | 10.7% (inactive) |
| CNC(=O)c1[nH]cnc1C(=O)N[C@@H](CC(C)C)C(=O)OCc1ccccc1 | 48% (active) |
| CCOc1ccc(-c2nnc(-c3ccco3)o2)cc1 | -1% (inactive) |
| CCCCCNC(=O)c1cccnc1SCC(=O)Nc1ccccc1OC | -2.09% (inactive) |
| CC(C)C(c1nnnn1C(C)(C)C)N1CCN(Cc2cccnc2)CC1 (configuration not stated) | -2.62% (inactive) |
| CC(Oc1ccc(Br)cc1Br)C(=O)NC1CCCC1 (configuration not stated) | -1.69% (inactive) |

| SMILES | activation |
| --- | --- |
| CCC(C)NC(=O)C1c2ccccc2Oc2ccccc21 (configuration not stated) | 0.12% (inactive) |
| O=C(COC(=O)Cc1ccc(F)cc1)Nc1cc(S(=O)(=O)N2CCOCC2)ccc1N1CCCC1 | -0.73% (inactive) |
| CC(=O)Nc1ccccc1NC(=O)c1cc(C)cc(C)c1 | -2.02% (inactive) |
| O=C(COC(=O)c1cc([N+](=O)[O-])ccc1NCc1ccccc1)NC1CCCCC1 | -2.43% (inactive) |
| N/C(=N\OC(=O)Cc1ccc([N+](=O)[O-])cc1)c1ccccn1 | -3.04% (inactive) |
| COC(=O)CNC(=O)C(CCSC)NC(C)=O (configuration not stated) (Ac-[ξM]-Gly-OMe) | -1.87% (inactive) |
| CCC(=O)/C(=C(/O)c1ccccc1)c1nc2ccccc2[nH]1 | -1.45% (inactive) |
| O=C(CSc1nncn1-c1cccnc1)N1CCOCC1 | -1.73% (inactive) |
| CSc1sc(C(=O)NNC(=O)c2ccc(Cl)cc2)c2c1C=CCC2 | -2.13% (inactive) |
| COc1ccc(N2C(=O)C(Cc3ccccc3)NC2=S)cc1 (configuration not stated) | -1.44% (inactive) |
| O=C(CSc1nnc(Nc2ccccc2)s1)Nc1cccnc1Cl | -0.71% (inactive) |
| COc1ccc(C2CC(c3cccs3)=NN2c2ccccc2)cc1 (configuration not stated) | 23.1% (active) |
| Cc1noc(C)c1COC(=O)COc1ccc(-c2ccccc2)cc1 | -2.48% (inactive) |
| O=[N+]([O-])c1cccc(Nc2c3ccccc3nc3ccccc23)c1 | 6.3% (inactive) |
| Cc1cc(NC(=O)c2cc(-c3cccs3)on2)nn1Cc1ccc(Cl)cc1 | -0.63% (inactive) |
| C=CCn1c(SCn2nnc3ccccc3c2=O)nnc1-c1ccc(Cl)cc1 | -1.29% (inactive) |

— PubChem BioAssay AID1523 (The Scripps Research Institute Molecular Screening Center, 2009)
